KB-3-1 tox: KB-3-1 parental cell cytotoxicity | AID 1347075 | 400,000 tested, 1.4% active | Potency, µM (series often up to 46.1 µM), most hits filed as cytotoxic | KB-3-1 viability, CellTiter-Glo ATP luminescence, 72 h; further: nearly all actives have a fitted effect of over 60% in size
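Cells are dispensed, compounds pinned in, plates held at 37 °C for 72 h, then CellTiter-Glo is added and luminescence read after 10 minutes. Cell line: parental KB-3-1 in phenol-red-free DMEM, 10% FBS.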
HT1080 IDH1KD tx: kills HT-1080 cells with IDH1 knockdown; HT-1080 IDH1 knockdown viability, ATP luminescence, 48 h; 360,000 tested, 2% active; Potency, µM (series often up to 46.1 µM), usual class: cytotoxic
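HT-1080-IDH1KD cells (IDH1 knocked down), 750/well in RPMI with 5% FBS, treated with compound 48 h at 37 degrees C. Viability by CellTiter-Glo luminescence, normalised to DMSO and no-cell wells; concentration-response curves classed.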
KB-V1 cytotox: KB-V1 MDR subline cytotoxicity; Potency, µM (series often up to 46.1 µM), actives largely listed as cytotoxic; AID 1347076; KB-V1 MDR cells viability, CellTiter-Glo, 72 h; 400,000 tested, 3.4% active; further: nearly all actives have a fitted effect of over 60% in size
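Cells of the MDR subline KB-V1 are plated, dosed with compound at multiple concentrations, and incubated 72 h at 37 degrees C; CellTiter-Glo is then added and luminescence read after 10 min.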
MCF10A rereplic: induces DNA re-replication in MCF 10a normal breast cells | 350,000 tested, 2.9% active | MCF 10A DNA re-replication, Hoechst nuclear intensity, 48 h | Potency, µM (titrated, usually from 46.1 µM), usual class: activators; further: nearly all actives have a fitted effect of over 50% in size
SW480 rerep: DNA re-replication induction in SW480 cells. SW480 DNA re-replication, Hoechst DNA content imaging, 48 h. Potency, µM (top dose mostly 46.1 µM), hits mostly activators. 340,000 tested, 1.8% active. AID 624297; further: nearly all actives have a fitted effect of over 55% in size
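Per well, 250 cells were exposed to pinned compound for 48 hr. Nuclear DNA was visualised with Hoechst (40 min, 37 C) and total object intensity recorded by fluorescence scanning.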
HT1080-NT tox: kills 2HG-producing HT-1080-NT fibrosarcoma cells; HT-1080-NT fibrosarcoma viability, CellTiter-Glo ATP luminescence, 48 h; 360,000 tested, 1.6% active; AID 686970; Potency, µM (highest dose often 46.1 µM), most hits filed as cytotoxic;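 further: NT is the 2HG producing partner of a matched IDH1 knockdown line; nearly all actives have a fitted effect of over 55% in size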
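HT-1080-NT; 750 cells/well; 5% FBS RPMI; 48 h compound, 37 degrees C; CellTiter-Glo luminescence; curve fitting and curve-class assignment.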
Each line names hits and unclear results; the compound was inactive in the other large screens; ! = not confirmed by another sample. The list is not random: actives were taken first. Their share in the collection is about 7.9%. The call rests on the fitted dose curve; in most records, active means well fitted curve in the direction sought with a large enough effect; inconclusive means small, poorly fitted or top-dose-only effect, or another doubt; inactive means no such curve, though single readings can be large; an effect the other way counts as inactive or inconclusive.

CCCCNc1c2c(nc3c(-c4ccccc4)c(C)nn13)CCC2	KB-V1 cytotox 23µM
O=C(Nc1ccccc1)c1cc(C2CCCCN2C(=O)CCc2ccccc2)on1 (stereo unspecified)	none (no result: MCF10A rereplic, SW480 rerep)
Cc1ccc(S(=O)(=O)N2C[C@@H]3CCCC[C@@H]3[C@@H](C)[C@H]2c2cn(Cc3ccccc3)c3ncccc23)cc1	KB-3-1 tox inconclusive, KB-V1 cytotox inconclusive, MCF10A rereplic inconclusive
Cc1onc(-c2ccccc2)c1C(=O)Nc1sc2c(c1C#N)CCC2	KB-3-1 tox inconclusive, HT1080 IDH1KD tx inconclusive, KB-V1 cytotox 4.6µM, MCF10A rereplic inconclusive, SW480 rerep inconclusive, HT1080-NT tox 13µM
Cc1cccc(N2CCN(C(=O)c3cc4c(=O)n(C)c5ccccc5c4n3C)CC2)c1C	none
C=C1CC2C3CC[C@@]4(OCOC45COCO5)[C@@]3(C)C(O)CC2[C@@]2(C)CCC(=O)C=C12 (stereo partly specified)	HT1080 IDH1KD tx inconclusive, KB-V1 cytotox inconclusive, MCF10A rereplic 5.2µM, SW480 rerep inconclusive
COc1ccc(-c2cc(C(=O)N3CCN(C(=O)c4ccccc4F)CC3)[nH]n2)cc1	none
CCCOc1ccc(C2=NNC(=O)CC2)cc1	KB-V1 cytotox 0.21µM
CCOc1cccc(C2CC(=O)Nc3cc(OC)c(OC)cc32)c1 (stereo unspecified)	none
Cc1ccc(/C=C/C(=O)Nc2cccc([S+](=O)([O-])Nc3ccccc3F)c2)cc1	KB-V1 cytotox inconclusive (no result: HT1080 IDH1KD tx, MCF10A rereplic, SW480 rerep, HT1080-NT tox)
Cc1cc(C(=O)N2CCC(C(N)=O)CC2)c(C)o1	SW480 rerep 16µM
O=C(CC1CCCCC1)N1CCCC(c2nc(-c3ccc(S(=O)(=O)N4CCCC4)cc3)no2)C1 (stereo unspecified)	KB-V1 cytotox 8.2µM, MCF10A rereplic inconclusive, HT1080-NT tox inconclusive
CC(C)CC(=O)/C=C/n1c(=S)oc2ccccc21	KB-3-1 tox inconclusive, HT1080 IDH1KD tx inconclusive, KB-V1 cytotox inconclusive, MCF10A rereplic 3.7µM, SW480 rerep 8.2µM
O=C(COc1ccccc1[N+](=O)[O-])Nc1ccc(N2CCN(C(=O)c3cccs3)CC2)cc1	HT1080 IDH1KD tx inconclusive, KB-V1 cytotox 9.2µM
O=C(O)CCN1C(=O)/C(=C\c2ccncc2)SC1=S	none
Cc1nn(-c2ccccc2)c(N2CCCC2)c1/C=N/NC(=S)Nc1ccc(F)cc1	KB-3-1 tox inconclusive, SW480 rerep 5.8µM
Cc1cc(=O)[nH]c(SCCc2ccccc2)n1	KB-3-1 tox 16.4µM, KB-V1 cytotox 11.6µM
COC(=O)c1c(NC(=O)Cc2ccccc2)sc2c1CCN(C(C)C)C2	none
COc1ccc(NS(=O)(=O)c2cccc(NC(=O)c3ccc(Cl)nc3)c2)cc1	KB-3-1 tox inconclusive, HT1080 IDH1KD tx 6.5µM, KB-V1 cytotox 2.9µM, SW480 rerep inconclusive, HT1080-NT tox 1.6µM
COc1cc(/C=C/C(=O)N2CCN(C(=O)/C=C/c3cc(OC)c(OC)c(OC)c3)CC2)cc(OC)c1OC	none
CCc1cc(=O)oc2c(C)c(OC(C)C(=O)NCCCn3ccnc3)ccc12 (stereo unspecified)	KB-V1 cytotox inconclusive
Cc1cccc(C(=O)N2CCN(S(=O)(=O)N3CCCCCC3)CC2)c1	none
CCOC(=O)C1(C)C=C(Nc2ccc(C)cc2)C(=O)N1c1ccccc1 (stereo unspecified)	none (no result: HT1080 IDH1KD tx, MCF10A rereplic, SW480 rerep, HT1080-NT tox)
NS(=O)(=O)c1ccc(CCNC(=O)CSc2nc3ccccc3c(=O)n2CCN2CCOCC2)cc1	none
CCN(CC)C(=O)c1cccc(-c2csc(C(C)(O)c3cccc(OC)c3)n2)c1 (stereo unspecified)	HT1080 IDH1KD tx inconclusive (no result: MCF10A rereplic, SW480 rerep)
O=[N+]([O-])c1ccc(O)c(-c2ccnc3cc(-c4ccccc4)nn23)c1	KB-3-1 tox inconclusive (no result: HT1080 IDH1KD tx, MCF10A rereplic, SW480 rerep, HT1080-NT tox)
Cc1cn([C@H]2C[C@H](O)[C@@H](/C=C/C(=O)NCCN3CCOCC3)O2)c(=O)[nH]c1=O	none (no result: MCF10A rereplic, SW480 rerep)
Cc1nc(Cl)c(C(=O)NCc2ccccc2)c(C)c1Cl	none
CCOC(=O)C1NN=C(C(=O)c2ccccc2)C1c1ccc(Cl)cc1 (stereo unspecified)	none
C=C(CC)C(=O)c1ccc(OCC(=O)O)c(Cl)c1Cl	HT1080 IDH1KD tx 23µM, MCF10A rereplic 19µM!, SW480 rerep inconclusive, HT1080-NT tox 18µM
CN(C)CCN1CCN(C2CN(Cc3cn(Cc4ccccc4)nn3)S(=O)(=O)C2)CC1 (stereo unspecified)	HT1080 IDH1KD tx inconclusive (no result: MCF10A rereplic, SW480 rerep)
Cc1[nH]c2ccccc2c1C(=O)C(=O)Nc1ccc2c(c1)OCO2	none
Cc1ccc(C(=O)C2CCN(CC(=O)Nc3nc(C)cs3)CC2)cc1	KB-V1 cytotox 20.6µM
CC(=O)OCC1(C)CN(c2ccccc2)NC1=O (stereo unspecified)	HT1080 IDH1KD tx 23µM, HT1080-NT tox inconclusive
COc1cc(-c2nc3cnccn3c2Nc2c(C)cccc2C)ccc1O	MCF10A rereplic 16.4µM, SW480 rerep 23.1µM
O=C(COC(=O)c1ccc(F)cc1Cl)NC1CCCCCCC1	none
CCCn1c(NC(=O)c2ccc(Br)cc2)nc2ccccc21	none
Cc1ccc(S(=O)(=O)N2CCN(c3ncnc4scc(-c5ccccc5)c34)CC2)cc1	KB-3-1 tox inconclusive, KB-V1 cytotox 7.31µM, MCF10A rereplic inconclusive
O=C(NCc1ccccc1)c1c(Cl)nc(Cl)c(Cl)c1Cl	KB-3-1 tox 16.4µM, HT1080 IDH1KD tx 7.31µM, MCF10A rereplic 18.4µM, SW480 rerep 6.51µM, HT1080-NT tox 10.3µM
Brc1ccc(C2C3=C(Nc4ncnn42)c2ccccc2OC3c2ccncc2)cc1 (stereo unspecified)	KB-3-1 tox inconclusive, HT1080 IDH1KD tx inconclusive, KB-V1 cytotox 21µM, MCF10A rereplic inconclusive, SW480 rerep inconclusive, HT1080-NT tox inconclusive
COCCCNC(=O)C1CCCN(S(=O)(=O)c2ccc3c(c2)oc(=O)n3C)C1 (stereo unspecified)	KB-V1 cytotox inconclusive (no result: HT1080 IDH1KD tx, MCF10A rereplic, SW480 rerep, HT1080-NT tox)
O=S(=O)(Nc1ccccc1N1CCCCC1)c1ccc(Cl)s1	KB-3-1 tox 13µM
Cc1cccn2c(=O)c3cc(C(=O)NC(C)C)c(=N)n(Cc4ccncc4)c3nc12	MCF10A rereplic 16µM, SW480 rerep 21µM
CC(=O)NC(=S)NNC(=O)CCc1ccccc1	none
CC1(C)CCC(c2ccc(Cl)cc2)=C(CN2CCN(c3ccc(C(=O)NS(=O)(=O)c4ccc(N[C@H](CCN5CCOCC5)CSc5ccccc5)c(S(=O)(=O)C(F)(F)F)c4)cc3)CC2)C1	none (no result: HT1080 IDH1KD tx, MCF10A rereplic, SW480 rerep, HT1080-NT tox)
CCOc1ccc(S(=O)(=O)Nc2cc(SCC(=O)O)c(O)c3ccccc23)cc1	KB-3-1 tox inconclusive, HT1080 IDH1KD tx 23µM, KB-V1 cytotox inconclusive, MCF10A rereplic inconclusive, HT1080-NT tox 23µM

Bioassay records (PubChem)
